# Among all 330,000 compounds or so, about 2,600 (0.79%) were called active.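 The calls were made as follows: active = mean ATP rescue above about 67%, or every replicate alone reaching that limit (limit read from the data, passing the limit was not always enough); inconclusive = no clear call, values can overlap the other calls; inactive = mean under the limit and some replicate under it.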 Only a selection was taken, and actives are over-represented in it overall.
# Assay: suppressors of statin myotoxicity in C2C12 myotubes, primary screen, cell-based, single point, plate reader (AID 602340);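 also: myotubes were challenged with 10 µM simvastatin during compound exposure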
# Settings: C2C12 myotubes + simvastatin, ATP luminescence, 48 h; at 7.49 µM; hits give high values; scaled: DMSO 0, geranylgeraniol control 100
row,Compound,rescue of ATP level
1,CCOC(=O)c1cc2ccccc2n1CC(=O)c1ccccc1,14.7% (inactive)
2,C[C@@H]1CN([C@@H](C)CO)C(=O)Cc2cc(NS(=O)(=O)c3ccc(Cl)cc3)ccc2O[C@H]1CN(C)Cc1ccc(C(F)(F)F)cc1,96.2% (active)
3,CN(CC(=O)NC1CCCCC1)S(=O)(=O)c1cccc2cccnc12,-5.41% (inactive)
4,O=C(C[C@@H]1C[C@H]2c3cc(NC(=O)Nc4ccccc4)ccc3O[C@H]2[C@@H](CO)O1)NC1CCCCC1,4.79% (inactive)
5,CO[C@@H]1CN(C)C(=O)c2cc(NS(=O)(=O)CC(F)(F)F)ccc2OC[C@@H](C)N(Cc2ccccn2)C[C@H]1C,-12.7% (inactive)
6,CC(C)Cn1c(SCC(=O)Nc2ccc(Cl)cc2F)nc(O)cc1=O,95.3% (active)
7,CC(=O)N1CCN(c2ccccc2NC(=S)NC(=O)c2cc3ccccc3o2)CC1,12.9% (inactive)
8,CC(=O)N1[C@@H](CO)[C@H](c2ccccc2)[C@@H]1CN(C(=O)c1ccccc1)C(C)C,3.57% (inactive)
9,CO[C@H]1CN(C)C(=O)c2cc(NC(=O)C3CCOCC3)ccc2OC[C@@H](C)N(Cc2cccnc2)C[C@@H]1C,11.4% (inactive)
10,O=C(Nc1ccccc1-c1ccccc1)c1ccccc1[N+](=O)[O-],9.09% (inactive)
11,CN(C)C(=O)c1cccc(-c2ccc3c(c2)[C@H]2[C@H](CCN2S(=O)(=O)c2cn(C)cn2)[C@@H](CO)N3)c1,13.8% (inactive)
12,Cc1cc2nc(C)n(CCCNC(=O)Nc3ccccc3)c2cc1C,93.8% (active)
13,CC1(C(=O)O)CCCN(C(=O)/C=C/c2ccccc2)C1 (centres undefined),2.47% (inactive)
14,O=S(=O)(Cc1ccccc1)NCC[C@@H]1CC[C@@H](NS(=O)(=O)c2ccccc2)[C@@H](CO)O1,1.31% (inactive)
15,COc1ccc(-n2nnnc2CNC(=O)c2ccc3ccccc3c2)cc1,-15.7% (inactive)
16,CCc1noc(C)c1C(=O)Nc1nc(-c2ccccc2)cs1,-35.8% (inactive)
17,CC(C)NC(=O)N(C)C[C@H]1Oc2ccc(N(C)C)cc2C(=O)N([C@@H](C)CO)C[C@H]1C,70.4% (active)
18,COCC(=O)Nc1ccc2c(c1)OC[C@H](C)N(C(=O)c1cnccn1)C[C@@H](C)[C@H](OC)CN(C)C2=O,3.92% (inactive)
19,C/C=C/c1ccc2c(c1)O[C@@H](CN(C)C(=O)c1ccncc1)[C@@H](C)CN([C@H](C)CO)S2(=O)=O,-3.45% (inactive)
20,CC(C)COC(=O)C1C2C=CC3(CN(C(C)c4ccc(Br)cc4)C(=O)C13)O2 (centres undefined),4.94% (inactive)

row,Compound,rescue of ATP level
1,O=C(NCC[C@@H]1CC[C@H](NC(=O)Nc2cc(F)ccc2F)[C@@H](CO)O1)Nc1ccc(Cl)cc1,2.28% (inactive)
2,Cc1nn(C)c(Oc2ccc(Cl)cc2)c1C=O,15.3% (inactive)
3,O=C(COC(=O)c1cc(S(=O)(=O)N2CCOCC2)ccc1F)NC1CC1,-0.144% (inactive)
4,Cc1ccc(SCC(=O)NC(=O)NCc2ccco2)c(C)c1,95.8% (active)
5,CCn1nnnc1SCC(=O)c1ccc(C)cc1C,122% (active)
6,CS(=O)(=O)c1ccc(C(=O)NNC(=O)c2cccs2)cc1,19.1% (inactive)
7,COc1ccc(NC(=O)N(C)C[C@@H]2Oc3c(NC(=O)Nc4cccc5ccccc45)cccc3C(=O)N([C@@H](C)CO)C[C@H]2C)cc1,15.2% (inactive)
8,CCS(=O)(=O)N1[C@H](CO)[C@@H](c2ccc(C#CC(C)C)cc2)[C@@H]1C#N,-1.94% (inactive)
9,CN1C(=O)c2cc(NS(C)(=O)=O)ccc2OC[C@H]2O[C@H](CC(=O)NCc3ccccc3)CC[C@H]21,-11.2% (inactive)
10,NC(=O)c1ncc(C(F)(F)F)cc1Oc1ccc(F)cc1,162% (active)
11,Cc1cc(C)c2c(-n3cccc3)c(C(=O)NNS(=O)(=O)c3ccc(F)cc3)sc2n1,7.07% (inactive)
12,COc1ccccc1-c1cn(CC[C@@H]2CC[C@@H](NC(=O)c3ccccc3F)[C@H](CO)O2)nn1,6.43% (inactive)
13,Cc1ccc2nc(Nc3ccccc3O)nc(-c3ccccc3)c2c1,134% (active)
14,Cc1ccc(C(=O)NNC(=O)CSc2nnc3ccccn23)cc1,0.262% (inactive)
15,COCC(=O)Nc1ccc2c(c1)[C@@H]1C[C@H](CC(=O)NCc3ccc(-c4ccccc4)cc3)O[C@H](CO)[C@@H]1O2,-0.998% (inactive)
16,C[C@H]1CN([C@@H](C)CO)C(=O)CCCn2nncc2CO[C@H]1CN(C)Cc1cccc(C(=O)O)c1,-4.85% (inactive)
17,C[C@@H]1CN([C@@H](C)CO)C(=O)Cc2cc(NC(=O)CCN3CCOCC3)ccc2O[C@H]1CN(C)S(=O)(=O)c1ccccc1,-6.12% (inactive)
18,N#CCC(=O)Nc1ccc(C(=O)OCC(=O)Nc2sc3c(c2C#N)CCCC3)cc1,4.12% (inactive)
19,COc1cccc(C(O)c2nc(-c3ccc(C)c(C)c3)cs2)c1 (centres undefined),8.62% (inactive)
20,C[C@H]1CN([C@@H](C)CO)S(=O)(=O)c2ccc(Br)cc2O[C@H]1CN(C)C(=O)C1CC1,4.28% (inactive)

row,Compound,rescue of ATP level
1,CCCNC(=O)[C@@H]1[C@@H](CO)[C@@H]2Cn3c(ccc(-c4ccccc4F)c3=O)[C@H]1N2CC1CC1,-5.23% (inactive)
2,O=S1(=O)CCN2C(=N1)SC1=C2CCN(Cc2ccccc2)C1,121% (active)
3,C[C@H](CO)N1C[C@H](C)[C@H](CN(C)Cc2ccc(C(F)(F)F)cc2)Oc2ccc(NC(=O)CCCCCC(=O)Nc3ccccc3N)cc2CC1=O,183% (active)
4,COc1ccccc1N1CCN(C(=O)CSc2nnc(-c3ccoc3C)o2)CC1,2.45% (inactive)
5,Cc1ccc(S(=O)(=O)N(CC(O)CN2CCCCC2)c2cccc([N+](=O)[O-])c2)cc1 (centres undefined),5.45% (inactive)
6,C/C=C/c1ccc([C@@H]2[C@@H](CO)N(C(=O)CC)[C@H]2CN(C)C(=O)C2CC2)cc1,7.07% (inactive)
7,CS(=O)(=O)Nc1ccc2c(c1)[C@H]1C[C@H](CC(=O)NCc3ccc(Cl)cc3)O[C@@H](CO)[C@H]1O2,-4.85% (inactive)
8,CCCNC(=O)N[C@@H]1CC[C@@H](CCn2cc(C3CC3)nn2)O[C@@H]1CO,4.61% (inactive)
9,COc1ccccc1CNC(=O)C[C@@H]1CC[C@H](NC(=O)CN(C)C)[C@@H](CO)O1,2.77% (inactive)
10,CN1CCCCN2[C@H](CO)[C@H](c3ccc(-c4ccc(F)cc4)cc3)[C@@H]2C1,1.44% (inactive)
11,COc1cc(/C=N/NC(=O)CNC(=O)c2ccncc2)ccc1OC(C)=O,-8.66% (inactive)
12,CC(C)C#Cc1ccc2c(c1)O[C@@H](CN(C)C(=O)CN(C)C)[C@@H](C)CN([C@H](C)CO)S2(=O)=O,-17.5% (inactive)
13,O=C(O)C1CC=CCC1C(=O)NCCc1ccccc1 (centres undefined),104% (active)
14,COc1cccc(NC(=O)N(C)C[C@@H]2Oc3ncc(Br)cc3C(=O)N([C@@H](C)CO)C[C@H]2C)c1,17.2% (inactive)
15,CNC(=O)C[C@H]1CC[C@@H]2[C@H](COc3ccc(NC(=O)C(C)C)cc3C(=O)N2C)O1,5.79% (inactive)
16,CCn1nnnc1SCC(=O)Nc1ccc(N(C)C)cc1,-19% (inactive)
17,COc1ccc2cc(C(=O)O)n(CC(=O)c3ccccc3)c2c1,107% (active)
18,N#Cc1ccc(Oc2ccc(C(F)(F)F)cc2NC(=O)c2ccc(F)cc2)cc1,-5.87% (inactive)
19,CC1(C(=O)NCc2ccc3c(c2)OCO3)CCN1CCc1ccccc1 (centres undefined),34.5% (inactive)

# Reference: PubChem BioAssay AID602340 (Broad Institute, 2012)
